In all, about 220,000 compounds went through this assay and about 16,000 (7.3%) were called active. A call without a number means that no potency is given here. Not shown: some 25% with an inconclusive outcome. This is one part of a sample in which actives are shown more often than they occur. A number with no mark means an inactive call. The call rests on the fitted dose curve; in most records, active means well fitted inhibition curve with a large enough effect (not every such curve was filed as active); inconclusive means small, poorly fitted or top-dose-only effect, or another doubt; inactive means no such curve, though single readings can be large or run the other way.
Each compound was assayed against Aldehyde dehydrogenase 1A1 (Homo sapiens) (UniProt P00352) (assay: qHTS Assay for Inhibitors of Aldehyde Dehydrogenase 1 (ALDH1A1)). Conditions: Purified ALDH1A1, NADH fluorescence, propionaldehyde substrate; series mostly up to 75.3 µM.
Sequence of Aldehyde dehydrogenase 1A1 (Homo sapiens) (P00352 whole entry, looked up): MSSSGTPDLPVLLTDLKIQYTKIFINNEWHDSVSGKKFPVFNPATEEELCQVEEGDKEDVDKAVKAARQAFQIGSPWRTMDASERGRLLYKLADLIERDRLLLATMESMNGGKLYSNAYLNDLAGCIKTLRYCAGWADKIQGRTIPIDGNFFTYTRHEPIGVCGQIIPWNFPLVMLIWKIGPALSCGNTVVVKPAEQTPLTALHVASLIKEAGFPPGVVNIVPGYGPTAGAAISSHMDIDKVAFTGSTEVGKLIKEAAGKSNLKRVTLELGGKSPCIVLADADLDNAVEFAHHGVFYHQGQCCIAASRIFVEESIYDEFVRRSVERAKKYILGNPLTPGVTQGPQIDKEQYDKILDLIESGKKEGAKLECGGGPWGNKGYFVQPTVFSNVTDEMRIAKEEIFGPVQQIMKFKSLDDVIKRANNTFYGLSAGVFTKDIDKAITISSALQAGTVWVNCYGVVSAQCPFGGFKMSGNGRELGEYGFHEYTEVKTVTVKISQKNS
With `COCCCNC(NC(=O)c1ccc(OC)cc1)C(Cl)(Cl)Cl` (stereo not given) the Potency was “inactive”.
With `O=C(Nc1ccc(F)c([N+](=O)[O-])c1)C1CC(=O)N(Cc2ccccc2)C1` (stereo not given) the Potency was “inactive”.
In the case of `O=C(CC1SC(=Nc2ccccc2)N(Cc2ccccn2)C1=O)Nc1cccc(Cl)c1` (stereo not given), the Potency is reported as 20 µM (active).
For `Cc1ccc(/C=N/NC(=O)CSc2ccccn2)o1`, the Potency was 7.94 µM (active).
In the case of `Cc1nc(N)c(Br)c(C)c1Br`, the Potency is reported as “inactive”.
`CCOc1ccc2nc(C(=O)N3CCCC(C)C3)sc2c1` (stereo not given) was tested, and the Potency was 14.1 µM (active).
In the case of `COc1cccc(NC(=O)CC2C(=O)NCCN2C(=S)Nc2ccc(F)cc2)c1` (stereo not given), the Potency is reported as “inactive”.
`CC(C)Nc1nnc(SCC(=O)/C=C2\N(C)c3ccccc3C2(C)C)s1` was tested, and the Potency was “inactive”.
`COC(=O)c1ccc(NC(=O)CSc2nnc(-c3ccncc3)n2C)cc1` was tested, and the Potency was “inactive”.
In the case of `COc1ccc(NS(=O)(=O)c2ccc(NC(C)=O)cc2)cc1OC`, the Potency is reported as “inactive”.
`CCOC(=O)c1c(CN(C)C)n(-c2ccccc2)c2cc(Br)c(O)cc12` was tested, and the Potency was “inactive”.
For `CC[C@@]12C=C(/C=C/c3ccccc3)[C@](CC)(C1)[C@H](c1ccccc1)CC2=O`, the Potency was “inactive”.
In the case of `CCC(C)NC(=O)c1ccccc1NC(=O)c1ccccc1N(C)S(C)(=O)=O` (stereo not given), the Potency is reported as “inactive”.
In the case of `c1nnc2c3c4c(sc3ncn12)CCC4`, the Potency is reported as “inactive”.
In the case of `C/C(=N\NC(=O)COc1c(C)cccc1C)c1cccs1`, the Potency is reported as “inactive”.
In the case of `COCC(C)NC(=O)CSc1nc2nn(-c3ccccc3)c(=O)c-2c2n1CCCCC2` (stereo not given), the Potency is reported as “inactive”.
`CC(=O)NCCC(=O)Nc1nc(C)c(Cc2ccc3c(c2)OCO3)s1` was tested, and the Potency was “inactive”.
In the case of `O=C(CSc1nnc(-c2ccncc2)n1C1CCCCC1)Nc1ccccc1`, the Potency is reported as “inactive”.
With `CC(C)(C)NC(=O)NCc1ccco1` the Potency was “inactive”.
`Oc1cc(O)c2c(c1)OC(c1ccc(O)c(O)c1)C(O)C2` (stereo not given) was tested, and the Potency was 10 µM (active).
For `Cc1cc2c(cc1C)NC(c1ccccn1)C1=C(CC(C)(C)CC1=O)N2` (stereo not given), the Potency was 14.1 µM (active).
In the case of `COc1cccc(N(CC(=O)N2CCc3ccccc3C2)S(C)(=O)=O)c1`, the Potency is reported as “inactive”.
For `O=C(O)C(c1ccccc1)C1(O)CCCCC1` (stereo not given), the Potency was “inactive”.
With `COC(=O)C(C(=O)OC)C1c2ccccc2C=C(C2CC2)N1C(=O)OC` (stereo not given) the Potency was “inactive”.
`Cc1ccc(-n2c(C)cc(/C=N/Nc3ccc([N+](=O)[O-])cn3)c2C)c(C)c1` was tested, and the Potency was 3.55 µM (active).
With `O=C(CN1CCN(C(=O)c2cccc(F)c2)CC1)Nc1ccccc1F` the Potency was 12.6 µM (active).
In the case of `CCOc1ccccc1Nc1ccc(C(=O)O)cc1[N+](=O)[O-]`, the Potency is reported as “inactive”.
Work on `CC1(OC(=O)CCc2ccccc2)C(=O)C=C2C=C(c3ccc(C#N)cc3)N(CCc3ccccn3)C=C2C1=O` (stereo not given) yielded an activity, negative = inhibition of 10.1% [at 13.5 µM].
`CCOC(=O)c1ccc(N2C(=O)CC(Sc3nc(O)c(CC)c(=O)[nH]3)C2=O)cc1` (stereo not given) was tested, and the Potency was 10 µM (active).
With `CCC(C(=O)OCC(=O)Nc1ccc(C(=O)Nc2ccc(OC)cc2)cc1)c1ccccc1` (stereo not given) the Potency was “inactive”.
For `CCN(CC)CCCNC(=O)Cn1cnc2sc(C)c(S(=O)(=O)N3CCN(c4ncccn4)CC3)c2c1=O`, the Potency was “inactive”.
`Cc1ccc(NNC(=O)c2c(F)cccc2Cl)cc1Cl` was tested, and the Potency was “inactive”.
For `CCCCNc1nc2c(c(=O)n(C)c(=O)n2C)n1Cc1cccc(OC)c1`, the Potency was “inactive”.
For `CCc1cccc(OC2OC(CO)C(O)C(O)C2NC(C)=O)c1` (stereo not given), the Potency was “inactive”.
For `C(=N/N1CCN(c2ccccc2)CC1)/c1cccs1`, the Potency was “inactive”.
With `COc1ccc(C(CC(=O)Nc2ccc(C)cc2)NC(=O)C(F)(F)F)cc1` (stereo not given) the Potency was “inactive”.
With `COc1ccc(Br)cc1C(=O)NC(=S)Nc1cc(-c2nc3ccccc3[nH]2)ccc1C` the Potency was 12.6 µM (active).
With `Cc1ccc(S(=O)(=O)N2CCOCC2)cc1NC(=O)CSc1nnc(N)s1` the Potency was “inactive”.
`Cc1ccc(C(=O)O)cc1NC(=O)c1ccc(Cn2nc(C)c(Cl)c2C)o1` was tested, and the Potency was “inactive”.
For `CCCC(=O)OCC(=O)Nc1cc(Cl)ccc1[N+](=O)[O-]`, the Potency was “inactive”.
For `CCOc1cccc(-n2nnnc2-c2ccc(OC)cc2)c1`, the Potency was 25.1 µM (active).
With `CN(Cc1nc2ccc(F)cc2[nH]1)Cc1nc(CC2CC2)no1` the Potency was “inactive”.
With `Cc1cc(C(=O)COC(=O)C2CC2)c(C)n1-c1ccc(F)cc1` the Potency was “inactive”.
`Cc1ccc(-n2c(C)cc(C(=O)CN3C(=O)C(=O)N(C4CCCC4)C3=O)c2C)cc1` was tested, and the Potency was “inactive”.
`COC(=O)C1C(=O)NCC1c1ccc(OC)cc1` (stereo not given) was tested, and the Potency was “inactive”.
`COc1ccc(C2OC(=O)CC2C(=O)NC(C)C)cc1` (stereo not given) was tested, and the Potency was 15.8 µM (active).
In the case of `COc1cc(NC(=O)CSc2nnc3ccc(-c4ccncc4)nn23)cc(OC)c1`, the Potency is reported as “inactive”.
For `Cn1c(CCC(=O)OCC(=O)NCc2ccccc2Cl)nc(=O)c2ccccc21`, the Potency was “inactive”.
For `c1ccc(C(c2ccccc2)N2CCN(Cc3nnnn3C3CCCCC3)CC2)cc1`, the Potency was 7.94 µM (active).
For `COc1ccc(C(=O)N2CCC(C(=O)Nc3ccc(C)cc3)CC2)cc1`, the Potency was “inactive”.
In the case of `O=C(c1ccco1)N1CCN(C(=O)C2CC(c3ccc(Cl)c(Cl)c3)=NO2)CC1` (stereo not given), the Potency is reported as “inactive”.
In the case of `C/C(=N\Nc1nc(Nc2ccccc2)nc(N2CCOCC2)n1)c1cccs1`, the Potency is reported as “inactive”.
For `CCN(CC)S(=O)(=O)c1ccc(C)c(NC(=O)COc2ccc(Br)cc2Cl)c1`, the Potency was “inactive”.
`COc1cccc(-c2nc3n(n2)C(c2ccccc2Cl)C(C(N)=O)=C(C)N3)c1` (stereo not given) was tested, and the Potency was “inactive”.
With `CCOC(=O)Cc1csc(NC(=O)CSc2nnc(-c3cccnc3)n2Cc2ccco2)n1` the Potency was “inactive”.
In the case of `Cc1cccc(NS(=O)(=O)c2ccc(C)c(C(N)=O)c2)c1`, the Potency is reported as “inactive”.
`N#Cc1cnn2cc(CCN3CCOCC3)c(-c3ccc(F)cc3)nc12` was tested, and the Potency was “inactive”.
For `CC1=C(C(=O)OC2CCCCC2)C(c2cccnc2)n2ncnc2N1` (stereo not given), the Potency was 20 µM (active).
`CO/N=C(\N)c1ccc([N+](=O)[O-])cc1` was tested, and the Potency was “inactive”.
In the case of `CCOC(=O)c1cnc(SCc2nc(N)nc(Nc3ccc(OC)cc3)n2)nc1N`, the Potency is reported as “inactive”.
For `Cc1cc(C)n(C(=O)c2ccc(S(=O)(=O)N3CCCC3)cc2)n1`, the Potency was “inactive”.
In the case of `CCOC(=O)N1CCN(C(=O)CN(c2ccc(C)c(C)c2)S(=O)(=O)c2ccccc2)CC1`, the Potency is reported as “inactive”.
For `O=C(O)C1CCN(C(=O)OCc2ccccc2)CC1`, the Potency was “inactive”.
In the case of `COc1ccccc1NC(=O)COC(=O)Cc1ccc(S(=O)(=O)N2CCCCC2)s1`, the Potency is reported as “inactive”.
For `NS(=O)(=O)c1ccc(CCNC(=O)c2ccc([N+](=O)[O-])cc2[N+](=O)[O-])cc1`, the Potency was “inactive”.
In the case of `CC1(C)C(c2cccs2)=[N+]([O-])C2(CCCCC2=O)N1O` (stereo not given), the Potency is reported as 22.4 µM (active).
In the case of `O=C(c1ccco1)N1CCN(C(=O)C2CC(c3ccc(F)cc3)=NO2)CC1` (stereo not given), the Potency is reported as “inactive”.
For `O=C(COC(=O)c1ccco1)NCc1ccc(Cl)cc1`, the Potency was “inactive”.
With `COCCCNC(=O)c1c(F)c(F)c(F)c(F)c1F` the Potency was “inactive”.
For `COCCN(C(=O)CCC(=O)Nc1nccs1)C(C(=O)NC(C)(C)C)c1ccc(Cl)cc1` (stereo not given), the Potency was “inactive”.
Potency means the concentration at half of the fitted maximal effect.
